Test [1] in a line: antimalarial activity against Dd2 strain (AID 2302;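 active = growth inhibition above 50% at the single 2 µM test dose, taken to imply half-maximal potency below 2 µM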;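 also: 0% = DMSO untreated growth and 100% = chloroquine plus artemisinin killed control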). The settings on record: P. falciparum Dd2 in RBCs, LDH growth readout, 72 h; at 2 µM; hits give high values.
A short description of test [2]: human hepatoma cell viability loss – ATP luminescence, cytotoxicity control for P. falciparum antimalarial project, primary screen (AID 2303;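 active = inhibition above 50%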;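 also: 0% = DMSO wells and 100% = digitonin-killed cells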). The note with it: HepG2 viability, 24-48 h, at 10 µM, hits give high values.
The target of test [3] is L-lactate dehydrogenase (Plasmodium falciparum (isolate CDC / Honduras)) (UniProt Q27743). Description: PfLDH activity inhibition – cell lysate, 3D7 strain, counter-screen for P. falciparum growth inhibition project (AID 2304).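 Also: 0% = vehicle and 100% = reference inhibitor.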 The settings on record: P. falciparum 3D7 crude extract, LDH APAD/NBT absorbance; at 2 µM; hits give high values. Background: The purpose of a counterscreen is to sort out artefacts and off-target activity.

A short description of test [4]: inhibition of 3D7 malaria parasite growth – strain 3D7 (AID 2306).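 Also: 0% = DMSO wells and 100% = chloroquine plus artemisinin control wells.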 The settings on record: P. falciparum 3D7 erythrocytic growth, LDH absorbance, 72 h; at 2 µM; hits give high values.
Test [5] has as its target Calcium-dependent protein kinase 1 (Plasmodium falciparum (isolate 3D7)) (UniProt P62344). Description: PfCDPK1 kinase inhibitors, biochemical, TCAMS library (AID 1159585; cut-off not given, nearly all actives have IC50 up to about 0.98 µM;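 also: inhibitors leave more ATP so luminescence rises with inhibition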). The note with it: recombinant PfCDPK1, Kinase-Glo ATP depletion luminescence. In general terms: In Kinase-Glo more light means more ATP remaining.
Test [6] concerns the target Plasmodium falciparum protein kinase 6 (PK6, PF3D7_1337100) (UniProt Q8IDW1). The test can be described thus: PfPK6 kinase inhibitors, biochemical, TCAMS library (AID 1159586). The settings on record: recombinant PfPK6, Kinase-Glo ATP depletion luminescence.
For test [7], the target named is Protein kinase 7 (PK7), Plasmodium falciparum 3D7 (PF3D7_0213400) (UniProt Q7YTF7). Description: inhibition of Plasmodium PK7 catalytic activity – biochemical, TCAMS antimalarial set, Kinase-Glo luminescence (AID 1159587). The note with it: recombinant PfPK7, Kinase-Glo ATP depletion luminescence.
Test [8] concerns the target Calcium-dependent protein kinase 4 (Plasmodium falciparum (isolate 3D7)) (UniProt Q8IBS5). The test can be described thus: PfCDPK4 kinase inhibitors, biochemical, TCAMS library (AID 1159588; cut-off not given, nearly all actives have IC50 up to about 0.91 µM). The settings on record: recombinant PfCDPK4, Kinase-Glo ATP depletion luminescence.

One may read the inhibition as the drop in the measured response relative to a control, in per cent.

Unmarked numbers belong to inactive results. For some of these results: Results with a measured potency or affinity are listed apart. Calls of active or inactive are those of the source. Unless noted, no rule for the calls is given here.

Plasmodium falciparum protein kinase 6 (PK6, PF3D7_1337100), sequence (Q8IDW1 1-305): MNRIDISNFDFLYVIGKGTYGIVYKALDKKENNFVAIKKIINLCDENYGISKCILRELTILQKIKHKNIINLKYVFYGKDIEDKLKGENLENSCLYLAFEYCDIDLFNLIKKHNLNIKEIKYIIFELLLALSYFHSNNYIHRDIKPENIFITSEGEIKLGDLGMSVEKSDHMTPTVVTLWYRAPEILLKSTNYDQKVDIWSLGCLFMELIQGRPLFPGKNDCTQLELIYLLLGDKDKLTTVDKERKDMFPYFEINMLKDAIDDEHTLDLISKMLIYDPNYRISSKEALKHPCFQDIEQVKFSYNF
Protein kinase 7 (PK7), Plasmodium falciparum 3D7 (PF3D7_0213400), sequence (Q7YTF7 1-343): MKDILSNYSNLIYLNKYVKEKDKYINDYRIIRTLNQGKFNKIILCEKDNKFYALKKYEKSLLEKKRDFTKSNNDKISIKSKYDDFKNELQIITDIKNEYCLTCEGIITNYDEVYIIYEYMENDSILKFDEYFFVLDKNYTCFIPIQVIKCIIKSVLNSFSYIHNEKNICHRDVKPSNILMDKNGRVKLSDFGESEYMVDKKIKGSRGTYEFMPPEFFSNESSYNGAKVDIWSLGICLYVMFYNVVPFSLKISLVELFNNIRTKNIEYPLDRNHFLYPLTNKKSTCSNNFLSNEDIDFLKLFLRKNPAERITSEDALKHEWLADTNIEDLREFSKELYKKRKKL
L-lactate dehydrogenase (Plasmodium falciparum (isolate CDC / Honduras)), sequence (Q27743 whole entry, looked up): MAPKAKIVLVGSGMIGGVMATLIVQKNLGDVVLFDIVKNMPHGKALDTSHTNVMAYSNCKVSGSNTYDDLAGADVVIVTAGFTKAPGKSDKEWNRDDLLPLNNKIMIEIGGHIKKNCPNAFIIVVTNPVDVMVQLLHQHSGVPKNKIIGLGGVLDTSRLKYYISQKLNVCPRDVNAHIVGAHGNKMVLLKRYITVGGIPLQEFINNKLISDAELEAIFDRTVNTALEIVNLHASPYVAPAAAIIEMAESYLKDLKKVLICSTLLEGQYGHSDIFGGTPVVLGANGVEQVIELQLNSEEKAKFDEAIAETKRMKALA
Calcium-dependent protein kinase 1 (Plasmodium falciparum (isolate 3D7)), sequence (P62344 whole entry, looked up): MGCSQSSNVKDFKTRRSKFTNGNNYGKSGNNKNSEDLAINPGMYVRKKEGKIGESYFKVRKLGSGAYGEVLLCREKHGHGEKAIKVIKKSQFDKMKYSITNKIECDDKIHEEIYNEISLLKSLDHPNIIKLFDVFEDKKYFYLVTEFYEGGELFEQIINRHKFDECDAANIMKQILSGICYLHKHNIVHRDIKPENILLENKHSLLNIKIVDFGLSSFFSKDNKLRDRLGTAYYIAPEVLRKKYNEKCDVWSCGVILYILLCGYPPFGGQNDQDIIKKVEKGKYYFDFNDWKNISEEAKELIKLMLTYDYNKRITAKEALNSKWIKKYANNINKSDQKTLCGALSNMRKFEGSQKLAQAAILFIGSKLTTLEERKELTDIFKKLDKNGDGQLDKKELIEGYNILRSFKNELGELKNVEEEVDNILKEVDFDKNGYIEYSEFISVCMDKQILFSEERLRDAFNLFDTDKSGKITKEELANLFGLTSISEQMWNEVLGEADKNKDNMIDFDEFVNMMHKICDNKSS
Calcium-dependent protein kinase 4 (Plasmodium falciparum (isolate 3D7)), sequence (Q8IBS5 whole entry, looked up): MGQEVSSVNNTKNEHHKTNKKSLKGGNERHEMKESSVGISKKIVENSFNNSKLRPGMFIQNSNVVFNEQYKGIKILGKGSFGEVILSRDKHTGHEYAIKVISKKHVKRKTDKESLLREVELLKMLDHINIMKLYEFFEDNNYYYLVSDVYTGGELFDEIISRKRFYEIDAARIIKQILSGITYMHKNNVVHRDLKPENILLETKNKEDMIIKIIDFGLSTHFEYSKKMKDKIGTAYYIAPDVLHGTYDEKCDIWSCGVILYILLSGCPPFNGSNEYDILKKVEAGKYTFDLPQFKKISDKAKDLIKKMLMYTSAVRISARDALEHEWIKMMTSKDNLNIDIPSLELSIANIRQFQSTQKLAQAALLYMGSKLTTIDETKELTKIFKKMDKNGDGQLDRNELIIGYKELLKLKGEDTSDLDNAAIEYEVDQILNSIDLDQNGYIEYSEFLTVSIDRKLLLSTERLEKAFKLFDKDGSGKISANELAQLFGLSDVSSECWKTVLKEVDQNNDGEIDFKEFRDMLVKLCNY

On to `CC(C)(C)c1ccc(Cn2c(=N)n(CC(=O)c3ccc(-c4ccccc4)cc3)c3ccccc32)cc1`, for which the growth inhibition in test [1] was 50% (active); in test [4], 98% (active). Besides, the inhibition was 63% (active) in test [2] and -5% in test [3]. Besides, the result in test [5], in test [6], in test [7] and in test [8] was inactive.

Turning to `CN1CCN(c2cc(-c3cccc(C(F)(F)F)c3)nc(-c3ccncc3)n2)CC1`, the figures for the growth inhibition in test [1] and in test [4] were 98% (active) and 102% (active), respectively. The figures for the inhibition in test [2] and in test [3] were 38% and 1%, respectively. Besides, the result in test [5], in test [6], in test [7] and in test [8] was inactive.

With `Nc1ccc(-c2ccc(NC(=O)Nc3cc(C(F)(F)F)ccc3F)cc2)cn1`, the growth inhibition was 39% in test [1] and 99% (active) in test [4]. Besides, the inhibition in test [2] is -6%; in test [3], -9%. The outcome in test [5], in test [6], in test [7] and in test [8] was inactive.

With `CCc1ccc(NC(=O)N(CCCN2CCN(C)CC2)Cc2csc(-c3ccc(CNCc4ccccc4)cc3)n2)cc1`, the growth inhibition in test [1] was 80% (active); in test [4], 99% (active). Further, the inhibition is 17% in test [2] and -1% in test [3]. Besides, the outcome in test [5], in test [6], in test [7] and in test [8] was inactive.

On to `COc1ccccc1C1CC(c2ccc(C)cc2)=NN1C(=O)c1ccccc1` (stereo not given), for which the growth inhibition is 45% in test [1] and 98% (active) in test [4]. Further, the inhibition in test [2] is 37%; in test [3] it was -5%. In addition, the result in test [5], in test [6], in test [7] and in test [8] was inactive.

`COc1ccc(CNC(=O)Nc2cc3cc(-c4ccc(CN(C)C)cc4)ccc3n3c(C)nnc23)cc1`: the values for the growth inhibition in test [1] and in test [4] were 80% (active) and 93% (active), respectively. The results for the inhibition in test [2] and in test [3] were 99% (active) and -4%, respectively. The result in test [5], in test [6], in test [7] and in test [8] was inactive.

As for `CCc1c(CCNCCCCCCNCCc2ccc([N+](=O)[O-])cc2)ccc(OC)c1OC`, the figures for the growth inhibition in test [1] and in test [4] were 2% and 101% (active), respectively. Also, the inhibition is 35% in test [2] and 6% in test [3]. The outcome in test [5], in test [6], in test [7] and in test [8] was inactive.

For `NC(=O)c1cccc(C(=O)Nc2ccc(-c3cccc(-c4nc5ccc(C(F)(F)F)cc5[nH]4)c3)cc2)c1`, the growth inhibition was 86% (active) in test [1] and 100% (active) in test [4]. The figures for the inhibition in test [2] and in test [3] were 74% (active) and -2%, respectively. Also, the outcome in test [5], in test [6], in test [7] and in test [8] was inactive.

`Cc1cc2nc(-c3ccc(/C=C/C(=O)NCc4ccc(Cl)c(Cl)c4)cc3)[nH]c2cc1C`: the growth inhibition in test [1] was 83% (active); in test [4], 98% (active). The values for the inhibition in test [2] and in test [3] were 32% and -1%, respectively. Further, the outcome in test [5], in test [6], in test [7] and in test [8] was inactive.

Take `FC(F)(F)c1ccc2nc(-c3ccc(-c4cccc(CN5CCCCC5)c4)cc3)[nH]c2c1`: the growth inhibition in test [1] was 99% (active); in test [4], 100% (active). The inhibition is 22% in test [2] and 2% in test [3]. Moreover, the result in test [5], in test [6], in test [7] and in test [8] was inactive.

Regarding `COc1ccc(-c2ccc3c(-c4cccc(S(C)(=O)=O)c4)cnc(N)c3c2)cc1`, the growth inhibition in test [1] was 12%; in test [4], 89% (active). The inhibition in test [2] is 41%; in test [3] it was 2%. Moreover, the result in test [5], in test [6], in test [7] and in test [8] was inactive.

Turning to `CN(C)CCCNCc1ccc(-c2ccc(CNCCOc3ccccc3)cc2)cc1`, the growth inhibition in test [1] is 53% (active); in test [4], 100% (active). Also, the inhibition in test [2] is 27%; in test [3], 0%. Further, the outcome in test [5], in test [6], in test [7] and in test [8] was inactive.

On to `CCCCCCN1CCCN(Cc2ccc(C(=O)Nc3cccc(CC)c3)cc2)CC1`, for which the growth inhibition in test [1] is 54% (active); in test [4], 85% (active). For the same compound, the inhibition was 31% in test [2] and -3% in test [3]. In addition, the outcome in test [5], in test [6], in test [7] and in test [8] was inactive.

As to `CCN(CC)CCNc1ccc(Nc2ccnc3cc4ccccc4cc23)cc1`, the growth inhibition in test [1] was 99% (active); in test [4] it was 102% (active). The inhibition in test [2] is 36%; in test [3], -8%. The result in test [5], in test [6], in test [7] and in test [8] was inactive.

With `c1ccc2c(Nc3ccc(OCCOCCOc4ccc(Nc5c6ccccc6nc6ccccc56)cc4)cc3)c3ccccc3nc2c1`, the growth inhibition in test [1] is 97% (active); in test [4] it was 101% (active). The inhibition in test [2] is 38%; in test [3] it was 7%. The result in test [5], in test [6], in test [7] and in test [8] was inactive.

In the case of `O=C(c1ccc([N+](=O)[O-])o1)N1CCN(c2ccccc2)CC1`, the growth inhibition in test [1] is 72% (active); in test [4], 94% (active). The inhibition in test [2] was 44%; in test [3], 0%. Further, the result in test [5], in test [6], in test [7] and in test [8] was inactive.

For `COC(=O)c1ccc(NC(=O)Nc2cccc(CCNCc3ccccc3)c2)cc1`, the growth inhibition in test [1] was 10%; in test [4], 96% (active). The inhibition is 2% in test [2] and 6% in test [3]. Further, the result in test [5], in test [6], in test [7] and in test [8] was inactive.

Take `COc1ccc2nccc([C@@H](O)CN3CCC(NCc4nc5c(F)cccc5[nH]4)CC3)c2c1`: the growth inhibition in test [1] is 6%; in test [4], 103% (active). Also, the inhibition in test [2] was -6%; in test [3], -7%. Moreover, the outcome in test [5], in test [6], in test [7] and in test [8] was inactive.

As for `CC(C)NCc1ccc(-c2cccc(NC(=O)c3cccc(Cl)c3)c2)cc1`, the values for the growth inhibition in test [1] and in test [4] were 87% (active) and 100% (active), respectively. The inhibition in test [2] was 24%; in test [3] it was 1%. Besides, the result in test [5], in test [6], in test [7] and in test [8] was inactive.

Regarding `CC(C(=O)N1CCCC1)N1CCN(S(=O)(=O)c2ccc(C(C)(C)C)cc2)CC1` (stereo not given), the results for the growth inhibition in test [1] and in test [4] were 86% (active) and 98% (active), respectively. Also, the inhibition in test [2] is 4%; in test [3], 0%. Besides, the result in test [5], in test [6], in test [7] and in test [8] was inactive.

Source of the values: PubChem BioAssay.
